# A selection: hits, their analogues and other compounds. The true share with any hit is near 2.2%.
# ATXN2 expr inh = Primary qHTS for Inhibitors of ATXN expression | Potency, µM (doses to about 57 µM), without a hit: top-dose activity change, negative = inhibition, usual class: inhibitors | HEK-293 ATXN2-luciferase reporter, luminescence, 24 h | AID 1745845, 2022 | 360,000 tested, 0.72% active; also: potency is read from the fitted curve at half-maximal effect; % is scaled to controls: 0 for no effect and ±100 for the full control effect; nearly all actives have a fitted effect of over 55% in size
#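 qHTS (up to 57 uM final) was run with 24 h compound exposure of reporter cells at 37 °C. Each well was multiplexed: SteadyGlo luminescence measured ATXN2-luciferase expression after a fluorogenic Gly-Phe-AFC viability readout (25 uM final).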
# TGFb SMAD3 inh = qHTS for Inhibitors of TGF-b | HepG2 CAGA-GFP TGF-b/SMAD3 reporter, GFP fluorescence, 18 h; TGF-beta stimulated, 500 pg/mL final | AID 588855, 2011 | Potency, µM (doses to about 46.1 µM), inactives show at the top dose activity, negative = inhibition, usual class: inhibitors | 410,000 tested, 1.2% active; also: potency is read from the fitted curve at half-maximal effect; % is scaled to controls: 0 for no effect and ±100 for the full control effect; nearly all actives have a fitted effect of over 65% in size
#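 GFP signal (ex488/em500-530) from TGF-beta-stimulated HEPG2 CAGA-GFP cells, 500 pg/mL final, 18 h at 37 degrees C in DMEM plus 1% FBS, normalized to unstimulated and DMSO-stimulated controls.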
# IDH1 R132H inh = qHTS for Inhibitors of mutant isocitrate dehydrogenase 1 (IDH1): qHTS; Potency, µM (series often up to 76.6 µM), for inactives: top-dose activity change, negative = inhibition, actives largely listed as inhibitors; IDH1-R132H enzyme, NADPH consumption, diaphorase/resazurin fluorescence; Isocitrate dehydrogenase [NADP] cytoplasmic (Homo sapiens), O75874; 390,000 tested, 0.093% active; also: potency is read from the fitted curve at half-maximal effect; % is scaled to controls: 0 for no effect and ±100 for the full control effect; nearly all actives have a fitted effect of over 65% in size
# Target sequence (O75874 whole entry R132H, stated change not applied): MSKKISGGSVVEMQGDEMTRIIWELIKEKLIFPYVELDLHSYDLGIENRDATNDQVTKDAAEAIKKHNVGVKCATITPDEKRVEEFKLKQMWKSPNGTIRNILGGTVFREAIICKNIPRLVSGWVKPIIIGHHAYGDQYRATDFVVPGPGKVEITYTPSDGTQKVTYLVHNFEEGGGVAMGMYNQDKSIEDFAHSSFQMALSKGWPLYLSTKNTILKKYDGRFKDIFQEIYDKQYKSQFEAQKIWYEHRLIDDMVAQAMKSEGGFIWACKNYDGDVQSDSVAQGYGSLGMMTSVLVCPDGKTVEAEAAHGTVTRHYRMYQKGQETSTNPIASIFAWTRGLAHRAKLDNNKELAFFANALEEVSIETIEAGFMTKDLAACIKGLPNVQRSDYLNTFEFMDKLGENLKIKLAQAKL
#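 IDH1-R132H (0.5 ug/mL dispensed) in pH 7.5 Tris buffer was preincubated 30 min with compound, then given a substrate mix of 0.016 mM NADPH and 2 mM alpha-KG for 80 min at room temperature; remaining NADPH was read by diaphorase/resazurin fluorescence.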
# LDHA block = qHTS assay for inhibitors of human lactate dehydrogenase; activity change, % (values are at about 110 or 230 µM); L-lactate dehydrogenase A chain (Homo sapiens), P00338; purified LDHA, NADH/diaphorase-resazurin fluorescence; hits give low values; AID 1347041, 2019; 480,000 tested, 0.15% active; in the data active = activity change below about -30%; inconclusive = mostly about -25% to -30%;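 also: plate controls were DMSO wells for no effect and wells without enzyme for full effect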
#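 Resorufin fluorescence (ex540/em590), read at 0 and 20 min after diaphorase/resazurin addition, reports the NADH left after a 5 min room-temperature reaction of 2 nM human LDH5 with 0.06 mM NADH and 0.2 mM pyruvate.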
# S2 tox = Viability Counterscreen for Primary qHTS for Inhibitors of ATXN expression; S2 cells (HEK-293 line with an ATXN2-luciferase reporter) viability, CellTiter-Fluor protease fluorescence, 24 h; Potency, µM (top dose mostly 56.7 µM), hits mostly cytotoxic; 400,000 tested, 0.49% active; AID 651635, 2014; also: potency is read from the fitted curve at half-maximal effect; nearly all actives have a fitted effect of over 40% in size
# HepG2 tox = qHTS for Inhibitors of TGF-b: Cytotox Counterscreen. AID 588856, 2011. Potency, µM (top dose mostly 46.1 µM), for inactives: top-dose activity change, negative = cytotoxicity, actives largely listed as cytotoxic. 410,000 tested, 0.76% active. HepG2 CAGA-GFP viability, ATP luminescence, 18 h; also: potency is read from the fitted curve at half-maximal effect
#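 HepG2 CAGA-GFP cells (1000/well, DMEM with 1% FBS) received compound, then TGF-beta at 500 pg/mL final, and were incubated 18 hours at 37 degrees C. Viability was read by CellTiter-Glo luminescence. Media-only wells were set as complete cell-killing and DMSO as no toxicity.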
# * marks the source's active call; other numbers are inactive results; i = inactive; ? = inconclusive; · = no result shown; ! = not active in a repeat. Unless noted, calls follow the shape of the dose curve; as a rule, active = well fitted curve in the direction sought with a large enough effect; inconclusive = small, poorly fitted or top-dose-only effect, or another doubt; inactive = no such curve, though single readings can be large; an effect the other way counts as inactive or inconclusive.
SMILES,ATXN2 expr inh,TGFb SMAD3 inh,IDH1 R132H inh,LDHA block,S2 tox,HepG2 tox
CC12CCC(C[N+](C)(C)C1)C2(C)C (configuration not stated),1.7%,13.2%,4.2%,11.0,?,1.0%
CN1CCN(C(=O)c2ccccc2NC(=O)c2ccc(C(C)(C)C)cc2)CC1,8.5%,8.8%,-1.7%,-5.0,i,37.0%
Cc1ccc(NC(=O)COC(=O)CCc2nc3ccccc3s2)c(C)c1,·,·,·,9.5,·,·
O=c1nc(N/N=C/c2ccccn2)cn[nH]1,6.31µM*,5.7%,0.0%,4.9,i,-13.3%
CCn1cc([N+](=O)[O-])c(C(=O)N2N=C(c3ccc(OC)cc3OC)CC2c2ccccc2O)n1 (configuration not stated),-4.8%,?,-10.6%,-4.5,i,-24.9%
S=C(SSC(=S)N1CCOCC1)N1CCOCC1,?,0.562µM*,·,11.9,?,0.708µM*
NC(=O)CC(NC(=O)Cc1ccc(Br)cc1)c1ccc(N2CCN(c3ccc(F)cc3)CC2)c([N+](=O)[O-])c1 (configuration not stated),?,?,-13.3%,-3.6,?,11.2µM*
COc1ccc2c(Sc3ccccc3)c(C(=O)N3CCC(C)CC3)[nH]c2c1,?,14.1µM*,12.5%,3.1,·,-114.7%
O=C1c2ccc3c4c(ccc(c24)C(=O)N1c1cccc(O)c1)C(=O)N(c1cccc(O)c1)C3=O,·,3.98µM*,0.9%,-8.7,?,4.47µM*
Cc1ccc(NC(=O)C2CCN(c3nnc(C)c4c(C)n(-c5ccccc5)nc34)CC2)cc1Cl,2.3%,?,7.7%,0.0,i,7.5%
N=c1ccn2c(n1)O[C@H]1[C@@H](CO)[C@H](O)O[C@H]12,1.0%,0.7%,-9.1%,-7.0,i,-3.0%
O=C(NNc1c(Cl)cccc1Cl)c1sc2ccccc2c1Cl,·,·,·,0.9,·,·
CCc1cccc(NC(=S)N2CCC(c3ccccc3)C2)c1 (configuration not stated),-7.4%,-27.0%,5.7%,-5.6,i,15.8µM*
Cc1ccc(CNC(=O)c2ccccc2NS(=O)(=O)c2ccc(Cl)nc2)cc1,-9.9%,15.8µM*,8.5%,-1.1,?,-34.4%
Cc1c(Cl)cccc1-c1ccc(/C=C(\C#N)c2nc3ccccc3[nH]2)o1,7.9%,6.31µM*,-4.0%,11.9,·,7.94µM*
CCOc1ccc(-c2nc(N)ncc2Oc2ccccc2Br)c(O)c1,-6.6%,?,0.0%,-1.9,i,11.2µM*
Cc1cccc(Nc2nc(N)c([N+](=O)[O-])c(NCc3ccco3)n2)c1,-34.8%,?,-27.1%,-5.1,?,-47.6%
COc1ccc(C2C(C#N)=C(N)N(c3cccnc3)C3=C2C(=O)CC(C)(C)C3)cc1OC (configuration not stated),1.2%,-4.8%,6.8%,8.1,i,3.4%
Cn1c(SCc2ccccc2)nc(N)c(N=O)c1=O,·,?,-6.0%,-1.2,?,10µM*
O=C(NCCCN1CCOCC1)c1ccc2c(c1)N(Cc1cccc(Cl)c1)C(=O)c1ccccc1S2,·,?,-6.7%,-1.0,·,11.2µM*
COc1ccc(Cl)cc1NC(=O)Cn1nc(C(F)(F)F)c2c1CCCC2,-30.4%,12.6µM*,3.5%,1.8,?,-30.5%
CCc1nnc(NC(=O)c2ccccc2NC(=O)C2CCN(C(=O)c3ccco3)CC2)s1,·,1.5%,·,2.7,·,3.8%
CC(=NNC(=S)SCc1ccccc1)c1ccccn1,?,?,3.4%,1.3,?,-31.9%
CCCCn1nnnc1CSc1nnc(-c2ccccc2)n1-c1ccccc1,·,·,·,-31.1*,·,·
Cc1cccc2sc(N(CCCN(C)C)C(=O)c3ccc(Cl)s3)nc12,22.4µM*!,?,-1.3%,-14.8,?,-17.0%
SMILES,ATXN2 expr inh,TGFb SMAD3 inh,IDH1 R132H inh,LDHA block,S2 tox,HepG2 tox
COc1cccc(-c2cn3nc(C)c(C)nc3n2)c1,-26.7%,18.2%,10.2%,-1.4,i,-47.6%
Cc1cc(C)c(S(=O)(=O)NCc2cn3ccccc3n2)c(C)c1,·,3.1%,14.4%,-11.9,i,-8.9%
COc1ccc(Cn2c(C(=O)O)c(CNCCc3cccs3)c3ccc(C)cc32)cc1,?,-27.0%,-0.9%,-1.3,31.6µM*,-31.8%
Oc1c(C(Nc2ccccn2)c2ccccc2F)ccc2cccnc12 (configuration not stated),·,1.41µM*,-20.4%,-4.8,·,-1.3%
O=C(O)c1cccc(N/N=C/c2cccs2)c1,10µM*,5.6%,5.1%,-3.2,?,3.4%
CCCOc1ccc(C(=O)Nc2cccc(NC(=O)c3ccc(Cl)cc3Cl)c2)cc1,-13.6%,?,-12.3%,-6.3,?,11.2µM*
CCN(CC)CCN(C(=O)c1cc2c(ccc3ccccc32)oc1=O)c1nc2cc3c(cc2s1)OCCO3,-8.4%,12.6µM*,-7.3%,-3.8,i,-84.0%
Cn1cnc(S(=O)(=O)N2CCC(C(=O)N3CCN(c4cccc(C(F)(F)F)c4)CC3)CC2)c1,·,-1.7%,11.9%,-2.5,·,-6.8%
COc1ccc(Nc2nnc(-c3ccc(C)c(S(=O)(=O)N4CCN(C)CC4)c3)c3ccccc23)cc1,?,14.1µM*,-0.5%,-5.8,?,24.7%
Cc1ccc(S(=O)(=O)Nc2ccc(-c3nc4ccc(C)cc4s3)cc2)cc1,4.8%,?,8.5%,3.2,i,10µM*
Oc1cc(-c2ccncc2)cc2cccnc12,3.55µM*,?,·,10.3,i,11.2µM*
CC1CN(C(=O)Cn2cc(S(=O)(=O)CC(=O)N3CCOCC3)c3ccccc32)CC(C)O1 (configuration not stated),18.6%,-0.1%,-8.7%,0.5,i,2.9%
